The values that follow come from PubChem BioAssay AID1565 (Sanford-Burnham Center for Chemical Genomics, 2009).

The structures appear in SMILES notation. About 3,200 (1.1%) of roughly 290,000 compounds were called active. Rule as the data show it: active = inhibition above about 60%; inactive = the rest. Shown is part of a subset that was picked to be rich in actives.

In general, inhibition refers to the change of the read-out against control, counted positive when it falls.

The assay deals with Phosphoethanolamine/phosphocholine phosphatase (Homo sapiens) (UniProt Q8TCT1). In words: PubChem AID 1565. The note with it: recombinant PHOSPHO1, absorbance phosphatase assay; at 13.3 µM; stronger effect = higher value.
Phosphoethanolamine/phosphocholine phosphatase (Homo sapiens), sequence (Q8TCT1 whole entry, looked up): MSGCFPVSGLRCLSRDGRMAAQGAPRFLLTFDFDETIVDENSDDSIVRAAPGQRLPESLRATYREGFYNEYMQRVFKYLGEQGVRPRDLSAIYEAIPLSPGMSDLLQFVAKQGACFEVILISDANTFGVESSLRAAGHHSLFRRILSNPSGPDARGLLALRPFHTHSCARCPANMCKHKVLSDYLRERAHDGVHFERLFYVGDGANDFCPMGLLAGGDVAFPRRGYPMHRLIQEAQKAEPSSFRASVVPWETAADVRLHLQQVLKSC
In the case of `CC1CCN(C(=O)Cn2nnnc2CN2CCOCC2)CC1`, the inhibition is 47.5% (inactive).

Regarding `N=c1c2c3c(sc2ncn1N)CCCC3`, the inhibition was 24.8% (inactive).

Turning to `Cc1ccc(NC(=S)N/N=C2/CCCc3c(C)cc(C)cc32)cc1`, the inhibition was 85.8% (active).

For the molecule `O=C(Cn1c(NCCO)nc2ccccc21)c1ccc(Cl)cc1Cl`, the inhibition was 23.3% (inactive).

Take `COc1ccc(CNC(=O)C(NS(=O)(=O)c2cccc3nsnc23)C(C)C)cc1` (centres undefined): the inhibition is 59.8% (inactive).

Turning to `COc1cccc(NC(=O)CCc2nnc3ccc(N4CCC(C)CC4)nn23)c1`, the inhibition is -8.3% (inactive).

Turning to `CCCCSc1nnc2c(n1)OC=Nc1ccccc1-2`, the inhibition was 60.8% (active).

As for `COc1ccc(Cc2n[nH]c(=S)n2NC(=O)Nc2ccc(C)cc2)cc1`, the inhibition was 36.2% (inactive).

Consider `Cc1ccc(N(C(=O)c2snc(C(N)=O)c2N)C(C(=O)NCC2CCCO2)c2c[nH]c3ccccc23)cc1` (centres undefined), for which the inhibition was 35.7% (inactive).

Consider `COc1ccccc1OCCNC(=O)CCNC(=O)c1ccccc1Cl`, for which the inhibition is 23.8% (inactive).

On to `Oc1ccccc1CN1CCN(C(c2ccccc2)c2ccccc2)CC1`, for which the inhibition was 34.3% (inactive).

In the case of `CCn1c(SCC(=O)NCc2ccco2)nnc1-c1ccc(N)cc1`, the inhibition is 42.7% (inactive).

For the molecule `CC(=O)Nc1cccc(/C(C)=N/NC(=O)c2ccccc2Cl)c1`, the inhibition was 16.2% (inactive).

With `Cc1ccc(-n2c(N)c(C(=O)N3CCOCC3)sc2=S)c(C)c1`, the inhibition was 87.8% (active).

As for `CC(C)Oc1ccc(C(CC(=O)N2CCOCC2)C(C)C)cc1` (centres undefined), the inhibition was 52.2% (inactive).

For the molecule `COc1cccc(CNC(=O)c2cccnc2Sc2ccc(Cl)cc2)c1`, the inhibition was 23.3% (inactive).

With `CC(=O)c1cc(C#N)c(SCC(=O)C(C)(C)C)nc1C`, the inhibition is 75.8% (active).

In the case of `O=C1CC(N2CCN(c3ccc(F)cc3)CC2)C(=O)N1c1ccccc1` (centres undefined), the inhibition is -16.5% (inactive).

In the case of `C=CCn1c(-c2sc(-c3ccccc3)nc2C)n[nH]c1=S`, the inhibition is 27.7% (inactive).

Regarding `CCCCC(=O)Nc1ccccc1N1CCN(c2ccc(F)cc2)CC1`, the inhibition was -152% (inactive).

Regarding `CC(C)C[C@@H](N)c1nnc(SCC(=O)c2ccc(Cl)cc2)o1`, the inhibition is 81.6% (active).

Consider `CCOc1ccc(NC(=O)C(C)N2C(=O)c3ccccc3C2=O)cc1` (centres undefined), for which the inhibition is 24.3% (inactive).

Turning to `C=CCCC(=O)Nc1nc(C)c(-c2csc(Nc3ccc(Cl)cc3)n2)s1`, the inhibition was -1.4% (inactive).

For the molecule `Cn1cc(Cl)c(C(=O)NNC(=S)Nc2cccc(Cl)c2)n1`, the inhibition is -35.3% (inactive).

In the case of `CCOC(=O)CNC(=O)CSc1nnc(-c2cccc(OC)c2)n1CC`, the inhibition was 47.2% (inactive).

Consider `Cc1ccc(-n2c(Cc3cccs3)nnc2SCC(=O)OC(C)C)cc1`, for which the inhibition was 4.6% (inactive).

Take `Cc1cc(C)c(OCC(=O)N/N=C/c2ccco2)c(C)c1`: the inhibition was -1.4% (inactive).

Take `O=C(N/N=C\c1cccnc1)c1cc(-c2ccccc2)nc2c(Cl)cccc12`: the inhibition is 9% (inactive).

Consider `O=C(Nc1cccc(F)c1)N1C2CCC1CC(O)(c1cccnc1)C2` (centres undefined), for which the inhibition is 61.5% (active).

Consider `Cc1c(C(=O)NCC(c2ccco2)N2CCCC2)oc2ccc(Cl)cc12` (centres undefined), for which the inhibition is 7% (inactive).

Take `CCc1ccc(NC(=O)CSc2nc3ccccc3c(=O)n2CCN2CCOCC2)cc1`: the inhibition is 2.3% (inactive).

As to `CC(=O)NCC(=O)N1CCC(n2nccc2NC(=O)CCCc2ccccc2)CC1`, the inhibition was 65.8% (active).

In the case of `CCCCSc1nc2ccccc2[nH]1`, the inhibition is 11.7% (inactive).

Regarding `O=C(NC1CCCC1)C(=O)c1c[nH]c2ccccc12`, the inhibition is 62.6% (active).

Consider `O=c1[nH]c2ccc(S(=O)(=O)N3CCCC3)cc2[nH]1`, for which the inhibition was 39.1% (inactive).

As to `COC(=O)c1ccc(CNC(=O)C2CCC(=O)N(Cc3ccccn3)C2)cc1` (centres undefined), the inhibition was 11.9% (inactive).

For the molecule `CSCCC(NC(=O)c1ccc(=O)n(C)n1)c1nc2ccccc2[nH]1` (centres undefined), the inhibition was 79.8% (active).

As to `C=CCn1c(-c2ccccc2OCC)n[nH]c1=S`, the inhibition is -30.9% (inactive).

Take `Cc1cc(=O)oc2c3c(cc(OCC(=O)NCc4ccccn4)c12)OC(C)(C)CC3`: the inhibition is 34.3% (inactive).

For the molecule `Cc1ccc(N(C(=O)CNC(=O)c2ccco2)C(C(=O)NC2CCCC2)c2ccncc2)cc1` (centres undefined), the inhibition was 43.5% (inactive).

In the case of `COc1cc(OC)c(C2=NOC(C(=O)Nc3c(C)n(C)n(-c4ccccc4)c3=O)C2)cc1Cl` (centres undefined), the inhibition is 64.2% (active).

`Cc1cc(CNC(=O)c2cccc([N+](=O)[O-])c2)c2ccccc2n1`: the inhibition was -3% (inactive).

Take `CC(C)(C)c1ccc(/C=C/C(=O)NCCCn2ccnc2)cc1`: the inhibition is 33.7% (inactive).

Take `O=C(CCN1C(=O)[C@@H]2Cc3ccccc3CN2C1=O)NCCc1ccccc1`: the inhibition is 38.2% (inactive).

Take `CCOC(=O)c1c(C)n(C)c2ccc(OC)c(NC(=O)CN3CCC4(CC3)OCCO4)c12`: the inhibition was 96.8% (active).

Turning to `C/C=C(/C)C(=O)OC1Cc2c(ccc3ccc(=O)oc23)OC1(C)C` (centres undefined), the inhibition is 8.5% (inactive).

Consider `O=C(Nc1cccc(NC(=O)N2CCN(c3ccccc3)CC2)c1)N1CCN(c2ccccc2)CC1`, for which the inhibition is 12.4% (inactive).

`COc1ccc(CCNC(=O)C(=O)NCC2OCCN2S(=O)(=O)c2cccs2)cc1OC` (centres undefined): the inhibition was 4.5% (inactive).

Take `CCOc1ccccc1Nc1nnc(SCC(=O)Nc2cc(C)on2)s1`: the inhibition is 61.5% (active).

As for `COc1cccc(C(=O)N2CCC(n3nccc3NC(=O)C3CCOC3)CC2)c1` (centres undefined), the inhibition was 40.8% (inactive).

Regarding `Oc1c(C(c2ccccn2)N2CCOCC2)ccc2cccnc12` (centres undefined), the inhibition was 92.7% (active).

Turning to `C(=C\c1ccccc1)/CSc1nnc(-c2cccnc2)n1Cc1ccco1`, the inhibition was 70.5% (active).

As for `Cc1ccc(S(=O)(=O)N/N=C\c2cc3c(cc2[N+](=O)[O-])OCO3)cc1`, the inhibition was -27.6% (inactive).

With `CCOC(=O)CSc1nnc(-c2ccco2)n1C`, the inhibition was -19.7% (inactive).

Regarding `O=[N+]([O-])c1ccc2c(c1)Nc1nc3ccccc3nc1N2`, the inhibition is 29.5% (inactive).

As to `COc1ccccc1-c1cnn2c(N3CCOCC3)cc(C)nc12`, the inhibition is 38.1% (inactive).

Take `O=C(Cn1ncc2c3ccccc3n(Cc3ccccc3)c2c1=O)NCc1ccccn1`: the inhibition was -6.3% (inactive).

With `Cc1cc(NC(=O)c2ccccc2C)no1`, the inhibition was 19.1% (inactive).

Take `O=C1C(=O)N(CCN2CCOCC2)C(c2cccc(Cl)c2)/C1=C(/O)c1ccc2c(c1)OCO2` (centres undefined): the inhibition was 24% (inactive).

`O=C(NCCN1CCCC(O)C1)c1cc(COc2c(F)cccc2F)on1` (centres undefined): the inhibition is 54.7% (inactive).

Turning to `Cc1ccc(C)c(NC(=O)NNC(=O)c2ccc3ccccc3c2O)c1`, the inhibition is 6.1% (inactive).

Turning to `COc1ccc(CNC(=O)COc2cccnc2[N+](=O)[O-])cc1`, the inhibition was 39.9% (inactive).

`CN(C(=O)c1cccc([N+](=O)[O-])c1)c1ccccc1C(=O)NCc1ccccc1`: the inhibition was 61% (active).

Take `Cc1ccc(OCC(=O)N/N=C\c2ccco2)c(C)c1`: the inhibition is 61.1% (active).

Take `CN(NS(=O)(=O)c1cccs1)c1ncc(C(F)(F)F)cc1Cl`: the inhibition was 33.5% (inactive).

Turning to `CCNC(=O)CCc1nc(-c2ccc(C)cc2)no1`, the inhibition was 12.3% (inactive).

Turning to `COc1ccccc1CCCNC(=O)C1CCC(=O)N(CCN2CCOCC2)C1` (centres undefined), the inhibition is 4.2% (inactive).

Turning to `Cc1nc([N+](=O)[O-])nn1C12CC3CC(CC(Br)(C3)C1)C2`, the inhibition is 93% (active).

Take `Cc1ccc(C2Nc3cccc4cccc(c34)N2)cc1`: the inhibition was 13.8% (inactive).

On to `Cn1c(=O)n(C)c2cc(NS(=O)(=O)c3ccc(F)cc3)ccc21`, for which the inhibition was 38.9% (inactive).

For the molecule `Cc1nc2ccc(C(=O)N3CCN(c4ccccc4)CC3)cc2s1`, the inhibition is -38.4% (inactive).

On to `Cc1ncn(C23CC4CC(CC(O)(C4)C2)C3)n1`, for which the inhibition was 12.9% (inactive).

Turning to `CCc1ccc(OCC2c3cc(OC)c(OC)cc3CCN2C(C)=O)cc1` (centres undefined), the inhibition is 42% (inactive).

Regarding `COc1ccc(C2/C(=C(/O)c3ccccc3)C(=O)C(=O)N2C)c(OC)c1` (centres undefined), the inhibition was -2.4% (inactive).

`O=C(/C=C/c1cccc(C(F)(F)F)c1)N1CCN(c2ccccn2)CC1`: the inhibition was 23.3% (inactive).

For the molecule `Cc1c(S(=O)(=O)NC(C)c2ccccc2)c(=O)n(C)c(=O)n1C` (centres undefined), the inhibition was -5.4% (inactive).

Turning to `O=C(NCc1ccccc1)c1onc(CSc2nc3ccccc3[nH]2)c1C(=O)NCc1ccccc1`, the inhibition is 15.1% (inactive).

Take `Clc1cc(NC2CCCCC2)ncn1`: the inhibition is -10.9% (inactive).

As for `CCCc1nn2c(=O)cc(CSCC(=O)Nc3cccc(C)c3)nc2s1`, the inhibition was 24% (inactive).

In the case of `O=c1/c(=C/c2ccc(CNS(=O)(=O)c3ccccc3)o2)sc2n1CCN=2`, the inhibition is 97.8% (active).

With `O=c1c2ccccc2nnn1CSc1nnnn1-c1ccccc1`, the inhibition is 8% (inactive).

For `CCOc1ccc(NC(=O)CCCCCN2C(=O)[C@@H]3Cc4ccccc4CN3C2=O)cc1`, the inhibition was 6.8% (inactive).

Take `CCOC(=O)c1c(C)n(C)c2ccc(OC)c(NS(=O)(=O)CC)c12`: the inhibition was -2.4% (inactive).

Take `Cc1ccc(NC(=O)CN2C(=O)NC(C)(c3ccc(Cl)cc3)C2=O)c(Br)c1` (centres undefined): the inhibition was 27.9% (inactive).

For `COc1ccc(-n2c(C)cc(C(=O)CSc3nnc(-c4cccs4)o3)c2C)cc1`, the inhibition was 85.5% (active).

Consider `Cc1c(CCC(=O)O)c(=O)oc2cc(OCc3ccc(Br)cc3)ccc12`, for which the inhibition was 4.7% (inactive).

Regarding `O=C(C1CC(=O)N(c2ccc(F)cc2)C1)N1CCN(c2ccccc2)CC1` (centres undefined), the inhibition is 42.6% (inactive).

Take `CCCn1c(SCC(=O)N2CCc3ccccc32)nnc1-c1ccncc1`: the inhibition is 1.6% (inactive).

Turning to `CCOc1cccc(C(=O)Nc2nnc(-c3cccs3)s2)c1`, the inhibition was 8.6% (inactive).

With `COc1ccc(N(Cc2cc3cc(OC)ccc3[nH]c2=O)S(C)(=O)=O)cc1`, the inhibition was -2.4% (inactive).

Take `CC(=O)OCCN(CCCn1c(-c2ccncc2)nc2ccccc21)c1nc(-c2ccc(C)cc2)cs1`: the inhibition was 20.2% (inactive).

Turning to `CSCCC(NC(=O)c1cc([N+](=O)[O-])cc([N+](=O)[O-])c1)c1nc2ccccc2[nH]1` (centres undefined), the inhibition is -8.6% (inactive).

Regarding `CSc1nnc(-c2ccncc2)n1CCCN1CCCC1=O`, the inhibition was 86.5% (active).

For `COC(=O)c1cccc(N2C(=O)C3C4C=CC(CC4)C3C2=O)c1` (centres undefined), the inhibition was 37.1% (inactive).
